# Rows were chosen to be rich in hits. Some 4.6% of all compounds tested hit in one or more screens of this group.
# TRHR ag: TRH receptor (human) agonism. TRHR cells, calcium flux fluo-8, FDSS agonist mode. activation, % at 2 µM. actives 0.18% (n = 360,000). AID 493084; further: 0% is about no effect
#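 Agonist-mode FDSS calcium read (Ex 480/Em 530, 1 s cycles) in 1536-well TRHR cells with fluo-8 dye, after 10-cycle baseline and 23 nL compound addition; TRH at EC20 (10 nM final) added afterwards for the enhancer phase.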
# TRHR enhancer: allosteric enhancers of human TRH receptor. P34981. TRHR cells, fluo-8 calcium fluorescence, EC20 TRH enhancement. enhancement, % at 2 µM. actives 0.66% (n = 360,000). AID 493056; in the data active means enhancement above about 30%; further: 0% is about no effect
#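 TRHR-expressing cells loaded with fluo-8 calcium dye were read kinetically (ex 480/em 530) during compound addition, then stimulated with an EC20 of TRH (10 nM final). Enhancement of the Gq-mediated intracellular calcium response was scored.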
# D1 antagonist: antagonists of human D1 dopamine receptor; P21728; HEK293 TREx D1 cells, calcium flux, dopamine EC80; active compounds read low; activity change, negative = inhibition, % at 10 µM; actives 3.2% (n = 360,000); in the data active means activity change below about -30%; further: on the % scale 0 is the no-effect control and ±100 the full control effect
# Target sequence (P21728 whole entry, looked up): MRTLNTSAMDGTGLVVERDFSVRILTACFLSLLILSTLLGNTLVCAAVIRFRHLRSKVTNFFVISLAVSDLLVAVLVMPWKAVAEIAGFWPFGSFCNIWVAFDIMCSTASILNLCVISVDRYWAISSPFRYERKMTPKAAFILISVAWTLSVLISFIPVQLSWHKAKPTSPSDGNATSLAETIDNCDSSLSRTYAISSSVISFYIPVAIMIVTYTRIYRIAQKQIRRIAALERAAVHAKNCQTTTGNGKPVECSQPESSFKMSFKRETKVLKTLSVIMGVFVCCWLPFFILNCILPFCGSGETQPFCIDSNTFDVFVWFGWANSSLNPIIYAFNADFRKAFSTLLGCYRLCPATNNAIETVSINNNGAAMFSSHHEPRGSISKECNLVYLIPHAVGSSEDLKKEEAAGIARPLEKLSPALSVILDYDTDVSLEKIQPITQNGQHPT
#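 Allosteric or orthosteric antagonism assessed as attenuation of the calcium response to EC80 dopamine, added 180 s after compound, in induced HEK293 Trex D1 cells loaded with no-wash calcium dye.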
# D1 ag: human D1 receptor agonism. HEK293 T-REx D1 cells, calcium flux, agonist mode. activation, % at 2 µM. actives 1% (n = 360,000). AID 504660; further: 0% is about no effect
#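 Inducible HEK293 T-REx D1 cells, force-coupled to calcium signalling, were plated at 4000 cells/well with tetracycline and held overnight at 30 C. After no-wash calcium dye loading, compound-evoked calcium rise over 180 s flagged agonists.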
# D1 potentiator: enhances dopamine response at the human D1 receptor; potentiation, % at 10 µM; P21728; actives 0.036% (n = 360,000); HEK293 TREx D1 cells, calcium flux, dopamine EC20 potentiation; in the data active means potentiation above about 30%; further: 0% is about no effect
# Numbers without * were called inactive; x = not tested or not shown; ! = not active in a repeat. Unless noted, no stated cut-off is given here; in the data, active means activation above about 30%; inactive means the rest.
SMILES,TRHR ag,TRHR enhancer,D1 antagonist,D1 ag,D1 potentiator
CCOc1cccc(C(=O)N(Cc2ccc(F)cc2)Cc2ccco2)c1,-2,-5,-18,4,-1
Cc1cccc(C)c1NC(=O)CCCn1c(=O)c2cccn2c2ccccc21,0,4,16,1,-4
Cc1nc2ccc(NC(=O)c3ccc(Cl)c([N+](=O)[O-])c3)cc2s1,0,-10,-2,0,2
O=C(O)c1cc(S(=O)(=O)Nc2ccc(N3CCCCC3)cc2)ccc1Cl,0,3,-30,1,-4
CCOc1ccc(-c2cc(C(=O)NCc3ccccc3Cl)c3ccccc3n2)cc1,1,-4,-36*,-2,-2
CCOC(=O)c1c(C)[nH]c(C(=O)C(C)Cl)c1C (configuration not stated),0,-4,-32*,1,-13
Cn1c(COc2ccccc2O)[n+](C)c2ccccc21,0,3,8,0,-2
Cc1cc(-c2n[nH]c(=S)n2/N=C/c2ccc(C)o2)n[nH]1,0,40*,5,3,1
O=[N+]([O-])c1ccc(CN2CCSCC2)cc1,-1,-2,-33*,4,-11
COc1ccc(NC(=O)c2ccc3c(c2)CCN3S(=O)(=O)c2ccccc2)cc1,0,5,-51*!,4,-7
COc1ccc(N(Cc2nnc3n2CCCCC3)C(=O)Nc2cccc(C)c2)cc1Cl,0,7,6,-1,4
CCOc1ccc(CCNC(=O)CN2C(=O)COc3ccc(S(=O)(=O)N4CCCC4)cc32)cc1,1,-10,-7,1,4
COc1ccc(OC)c(Nc2ncc3c(n2)CCN(Cc2cc(OC)c(OC)c(OC)c2)C3)c1,-1,1,-8,-1,1
COc1ccc(C(CC(=O)N2CCOCC2)c2c(OC)cc(OC)c3c(-c4ccccc4)cc(=O)oc23)cc1 (configuration not stated),0,0,-41*,5,-9
C/C(=C\C(=O)c1ccc(Br)cc1)NCc1ccc(C)cc1,0,40*,2,1,-8
Cc1ccc(CNC(=O)c2cnc(N3CCCC3)nc2C)cc1,0,-5,8,3,0
COc1cc(OC)cc(-c2nc3nc(C)c(CCC(=O)Nc4ccc(C)c(C)c4)c(C)n3n2)c1,1,6,-57*,3,-3
CCOc1ccc(S(=O)(=O)N2CCCCC2)c(C)c1C,0,-3,7,4,3
COc1ccc(CCNC(=O)c2ccc3c(c2)N(Cc2cc(C)ccc2C)C(=O)c2ccccc2S3=O)cc1OC (configuration not stated),0,31*,-6,10,-3
CC(C)(C)c1ccc(C(=O)NCCCNC(=O)c2ccco2)cc1,0,1,-3,4,x
Cc1ccc(C(=O)O)cc1NCc1ccncc1,1,30*,1,0,0
Cc1cc(Nc2ccc(C)c(Cl)c2)n2nc(Cc3ccccc3)nc2n1,0,10,-6,14,-4
Cc1ccc(CN2C(=O)CC(c3ccc(Cl)cc3)c3c(C)nn(-c4nc(C)cc(C)n4)c32)cc1 (configuration not stated),1,3,-8,-3,1
CSC1=N/C(=C\c2ccc(Cl)cc2)C(=O)N1N(C)C,0,1,-5,9,-4
Cc1cc(-c2ccccc2)c2ccc(NC(=O)C(C)(C)C)nc2n1,-1,-2,4,2,-1
SMILES,TRHR ag,TRHR enhancer,D1 antagonist,D1 ag,D1 potentiator
CCOc1cc2c(cc1C(C)(C)C)NC(=O)CS2,0,-3,-85*,0,-2
Cn1c(C(=O)NCCCN2CCN(c3ccccc3F)CC2)cc2c(=O)[nH]c3ccccc3c21,0,-1,-40*,1,-8
Cc1ccc(CNC(=O)CN2C(=O)C3(SCC(=O)N3c3ccc(F)c(F)c3)c3ccccc32)cc1 (configuration not stated),1,-7,-1,-1,3
COc1cc(CNC(C)(C)CO)cc(Br)c1OCc1ccc(Cl)cc1,1,-7,-6,34*,-7
CCCCCCNC(=O)CC(c1ccccc1)c1cc(Br)ccc1O (configuration not stated),0,8,14,7,-2
CC(=O)OCc1c(C(F)(F)F)nn(C)c1Oc1cccc(C(F)(F)F)c1,0,15,-35*,18,-12
CSc1ccccc1NC(=O)CSc1nnc(CNC(=O)c2ccccc2F)n1C,0,3,5,48*,x
O=C(CCNS(=O)(=O)c1cccs1)Nc1ccccc1F,0,-1,3,1,6
Cc1ccccc1-c1nc(CS(=O)(=O)CC(=O)Nc2c(C)cccc2C)c(C)o1,0,-5,0,3,0
Cc1ccccc1CN1CCC(CNc2ncnc3onc(-c4ccc(F)cc4)c23)CC1,-2,36*,19,2,6
N#Cc1ccc(CSc2nc3c(c(=O)[nH]2)CCC3)cc1,0,-4,-8,1,-2
CC(=O)Nc1ccc(S(=O)(=O)Nc2ccc(-c3cn4c(C)csc4n3)cc2)cc1,0,-1,-11,0,-3
Cn1c(=O)c([N+](=O)[O-])c(NCCc2ccccc2)c2ccccc21,0,-5,17,1,2
Cc1ccc(-c2n[nH]c3c2C(c2cccs2)N(c2ccc(Cl)cc2)C3=O)cc1 (configuration not stated),4,-7,9,16,3
N/C(=N\N=C/c1ccc(F)cc1)N/N=C\c1ccc(F)cc1,-1,5,-59*,11,-10
COCCNC(=O)c1nn(-c2ccc(Cl)cc2)nc1CO,0,-4,-1,1,-1
Cc1ccc([N+](=O)[O-])cc1NC(=O)Nc1onc(C)c1C,-1,6,-36*,10,-18
CCN1CCN(S(=O)(=O)c2ccc(OC)c(NC(=O)c3ccccc3)c2)CC1,0,1,-48*,3,0
O=C(CCSCc1cccc(Cl)c1)NCc1ccccc1Cl,-1,1,-11,8,-1
O=C(NC1CC2CCC(C1)N2Cc1ccccc1)c1cccc(F)c1 (configuration not stated),0,4,-50*,3,-8
Cc1ccc(CCNC(=O)c2ccc(CSCc3ccccc3C)o2)cc1,2,-6,-13,23,-3
CCc1ccc(CNC(=O)c2sc3ncccc3c2-n2c(C)ccc2C)cc1,0,1,0,6,-2
COCC(=O)Nc1nnc(C2CCCCC2)s1,0,5,-2,5,0
CCC(C)C(NC(=O)OCc1ccccc1)C(=O)NC(Cc1ccc(O)cc1)C(=O)OC (configuration not stated),6,3,3,62*,-3
Cc1cc(N2CCN(C)CC2)nc2ccc(NC(=O)c3ccc(C(C)(C)C)cc3)cc12,0,13,-75*,20,0

# Source: PubChem
